The results in this text go back to ChEMBL document CHEMBL1156829.

“And” between values parts separate entries of the source, which are not always exact repeats. Identical values can stand only once. Over roughly 5,400 compounds, “IFI” has its median near 2; the highest 2% begin near 22. The list comes from a sample in which the highest values are over-represented; it also holds similar structures and randomly drawn compounds.

The nature of the test: NOVARTIS: Inhibition Frequency Index (IFI) - the number of HTS assays where a compound showed > 50% inhibition/induction, expressed as a percentage of the number of assays in which the compound was tested. It counts as functional.
As to `OC1(c2ccc(Br)cc2)CCN(C2CCN(Cc3ccccc3)CC2)CC1`, the IFI worked out at 1.57%. Next, `COCC(=O)NCc1ccc(OC2CCN(CC(c3ccccc3)c3ccccc3)CC2)cc1`: 1.41%; `O=C(Nc1cccc(Oc2ccccc2)c1)NC(CN1CCCC1)c1ccccc1` (stereo unspecified): 7.04%. In the case of `CCCCCCC1CCC(O)(C(C)(O)C(=O)NC2C(=O)N3NCCCC3C(=O)N(O)C(COC)C(=O)NCC(=O)N3NCCCC3C(=O)N(O)C(C)C(=O)OC2C)OC1C` (stereo unspecified) it was 39.3%; in that of `CC[C@H](C)C[C@H]1CC[C@](O)([C@](C)(O)C(=O)N[C@@H]2C(=O)N3NCCC[C@@H]3C(=O)N(O)[C@@H](C)C(=O)NCC(=O)N3NCCC[C@H]3C(=O)N(O)[C@H](C)C(=O)O[C@H]2C(C)C)O[C@@H]1C`, 34.4%; in that of `COc1ccc(CN2CCOc3ccc(C(C)(O)CN(C)C)cc3C2)cc1C` (stereo unspecified), 0%. Next, `CCOC(=O)c1c(C)n(-c2ccccc2)c2ccc(O)cc12`: 2.54%. As to `CCN1CCN(c2c(C(=O)c3ccccc3)cnc3cc(OC)c(OC)cc23)CC1`, the IFI was 2.22%. Next, `CCCCc1c(C)nc2c(OC)cccc2c1O`: 0%; `CCCCN(C)Cc1cc(-c2cccc(OC)n2)ccc1O`: 3.42%. `Oc1c2c(nc3cc(-c4ccccc4)nn13)CCCC2` registered an IFI of 7.14%. Next, `CC(C)CNCc1cc(-c2ccc(F)cc2)ccc1O`: 0.98%; `CC(=O)Nc1c(NCc2ccccc2)c2ccccc2sc1=O`: 2.17%.

As for `Cc1ccc(Nc2nc3c(N)nnc(N)c3nc2Nc2ccc(C)cc2)cc1`, the IFI came out at 2.98%. In the case of `O=C(NN=CC(Br)=Cc1ccccc1)c1ccc(F)cc1` it was 0%. Next, `CCS/C(Cl)=C(/NC(=O)c1ccccc1)[P+](c1ccccc1)(c1ccccc1)c1ccccc1`: 3.57%.

Compound `O=C(NC(=C(Cl)Cl)[P+](c1ccccc1)(c1ccccc1)c1ccccc1)c1ccc(F)cc1` registered an IFI of 27.3%.

For `COc1ccc(/C=C(/C#N)C(=O)Nc2cccc3ccccc23)cc1`, the IFI was 0%. In the case of `COc1cc(NC(C)CCCN(Cc2ccc(Cl)cc2)C(=O)Nc2cccc(C(F)(F)F)c2)c2ncccc2c1` (stereo unspecified) it was 2.7%; in that of `Cc1ccccc1C[n+]1cc(-c2ccc(Cl)cc2)n2c1CCC2`, 7.14%. Next, `CCCCNC1=CC(=O)C(=O)c2ccccc21`: 15.4%; `CCSC1=CC(=O)c2ccccc2C1=O`: 24.3%; `Cc1c(C(=O)NCCN2CCCC2)cnn1-c1ncc2c(n1)-c1ccccc1SC2`: 2.59%. Next, `COCCOC(=O)C1=C(C)NC2=C(C(=O)CC(c3ccc(OC)c(OC)c3)C2)C1c1ccccc1Cl` (stereo unspecified): 2.33%; `CC(C)NC(=O)c1ccc2c(c1)N=C(c1ccccc1)N(C1CC1)C2`: 2.47%.

Consider `Cc1ccccc1C=NNc1nc2ccccc2[nH]1`, for which the IFI is 0%. In the case of `CCN1/C(=C/c2ccc3ccccc3[n+]2CC)Sc2sc3ccccc3c21` it was 18.3%. For the compound `CC[n+]1c(/C=C2\Sc3cc(C)ccc3N2CCO)ccc2ccccc21`, the IFI was 15.4%. In the case of `CC[n+]1c(/C=C2\Sc3ccc(C)cc3N2CCO)ccc2ccccc21` it was 15.4%. Next, `CCN1C(=Cc2ccc3ccccc3[n+]2CC)C=Cc2sc3ccccc3c21`: 31.4%.

Turning to `CCN1/C(=C/c2ccc3ccccc3[n+]2CC)Sc2c1ccc1ccccc21`, the IFI was 24.1% and 14.3%. Next, `CC[n+]1c(/C=C2\Sc3ccc(OC)cc3N2C)ccc2cc(C)ccc21`: 14.3%; `CCN1/C(=C/c2ccc3ccccc3[n+]2CC)Sc2cc(NC(C)=O)ccc21`: 8.33%; `CC[n+]1c(/C=C2\Sc3ccccc3N2CCO)ccc2cc(C)ccc21`: 6.35%. Next, `CC[n+]1c(/C=C2\Sc3oc4ccccc4c3N2C)ccc2cc(C)ccc21`: 26.1%; `CCN1/C(=C/c2cccc[n+]2C)C=Cc2ccccc21`: 8.33%. Next, `CCN1/C(=C/c2[se]c3ccccc3[n+]2CC)C=Cc2cc(OC)ccc21`: 19.6%.

`CCN1/C(=C/c2ccc3ccccc3[n+]2CC)C=Cc2ccccc21` returned an IFI of 22.7%. In the case of `CCCC(=O)N1CCN(c2nc(Cc3ccccc3)c3c(c2C#N)CC(C)(C)OC3)CC1` it was 4.54%. In the case of `COc1ccc(-c2nc(CN3CCCCC3)ccc2O)cc1` it was 0%. The compound `CCOC(=O)C1=C(C)NC2=C(C(=O)C(C(=O)OCC)C(c3ccccc3OC)C2)C1c1sccc1C` (stereo unspecified) came in with an IFI of 3.49%. Next, `COc1ccc(C2(CNCC(O)c3cccc([N+](=O)[O-])c3)CCCC2)cc1OC` (stereo unspecified): 0%; `CC(=O)Nc1cc(C(=O)Nc2ccc(C3=NCCN3)cc2)ccc1C(=O)Nc1ccc(C2=NCCN2)cc1`: 0%; `Cc1ccn(CC(=O)N2CCOc3c(cc(-c4csc5ccccc45)cc3OCCc3ccccn3)C2)n1`: 4%. In the case of `CCN1C=Cc2ccccc2/C1=C\c1ccc2ccccc2[n+]1CC` it was 23.6%; in that of `CC[n+]1c(C=C2C=CN(c3ccc(Cl)cc3)C=C2)ccc2ccccc21`, 15.4%; in that of `CC[n+]1c(/C=C/c2ccc(Cl)cc2)ccc2ccccc21`, 4.84%.

For the compound `O=C(CCl)Nc1ccc(OC(F)F)cc1`, the IFI worked out at 0%. Next, `COc1ccc2nc(-c3ccccc3)cc(NCCN(C)C)c2c1`: 3.51%; `O=c1cc(NC2CCN(CCCc3ccccc3)CC2)c2cc(Cl)ccc2o1`: 0%; `CCOC(=O)c1cnc2cc(OCC(C)C)c(OCC(C)C)cc2c1O`: 0.649%. In the case of `CN1c2ccccc2N(C)C1c1ccc2c(c1)OCO2` it was 0.621%; in that of `c1ccc(C2=NN(c3ccccc3)C(c3ccc4c(c3)OCO4)N2c2ccc(N3CCOCC3)cc2)cc1` (stereo unspecified), 23.1%. In the case of `c1cn2c(-c3ccc(N4CCOCC4)cc3)cnc2c(NCc2ccc3c(c2)OCO3)n1` it was 0%; in that of `CCN1CCN(c2cc(C)c3cc(NC(=O)c4ccc(F)c([N+](=O)[O-])c4)ccc3n2)CC1`, 6.67%; in that of `Cc1cc(Nc2cccc3ccccc23)nc(Nc2cccc3ccccc23)n1`, 0%.

Compound `O=S(=O)(c1ccccc1)N1CCN(CC2CNCCO2)CC1` (stereo unspecified) yielded an IFI of 1.41%.

With `Cc1oc2c(c1C(=O)NCCCn1ccnc1)C(=O)c1ccccc1C2=O`, the IFI was 24.3%. In the case of `Cc1oc2c(c1C(=O)N1CCC(C)CC1)C(=O)c1ccccc1C2=O` it was 15.4%.

`Cc1oc2c(c1C(=O)NC1CCS(=O)(=O)C1)C(=O)c1ccccc1C2=O` (stereo unspecified) showed an IFI of 29.7%. In turn, `Cc1oc2c(c1C(=O)NCC1CCCO1)C(=O)c1ccccc1C2=O` (stereo unspecified) registered an IFI of 17%. In the case of `CCOC(=O)c1c(C)oc2c1C(=O)c1ccccc1C2=O` it was 3.17%.

For `Cc1oc2c(c1C(=O)NCc1cccnc1)C(=O)c1ccccc1C2=O`, the IFI was determined as 17.5%. In the case of `COc1cc(NC(C)CCCN(Cc2ccc(F)cc2)C(=O)CCc2ccccc2)c2ncccc2c1` (stereo unspecified) it was 1.71%; in that of `COc1cc(NC(C)CCCN(Cc2ccc(OC)c(OC)c2)C(=O)CC(C)CC(C)(C)C)c2ncccc2c1` (stereo unspecified), 3.64%; in that of `O=C(Cc1cccs1)N1CCN(c2ccccn2)CC1`, 2.35%. In the case of `COc1ccc(C[C@H](N)C(=O)N[C@H]2[C@@H](O)[C@H](n3cnc4c(N(C)C)ncnc43)O[C@@H]2CO)cc1` it was 30.8%; in that of `COCCN1C(=O)c2[nH]nc(-c3ccccc3O)c2C1c1ccc(SC)cc1` (stereo unspecified), 0%; in that of `C[n+]1c2ccccc2nc2ccc(NCCc3cnc[nH]3)cc21`, 15.4%.

As to `C[n+]1c2ccccc2nc2ccc(NC3CCCCC3N)cc21` (stereo unspecified), the IFI came out at 23.1%.

In turn, `COc1ccc2c(c1)[nH]c1c(N3CCN(C(c4ccccc4)c4ccccc4)CC3)ncnc12` showed an IFI of 8.77%. For the compound `Cc1ccc(S(=O)(=O)c2c(COC(=O)c3cccc(C)c3)c(-c3ccccc3)nn2C)cc1`, the IFI is 3.9%. In the case of `CN[C@H]1C[C@@H]2O[C@](C)([C@H]1O)n1c3ccccc3c3c4c(c5c6ccccc6n2c5c31)C(=O)NC4` it was 46.2%; in that of `COc1cc2c(-c3cc(Br)ccc3O)nc3c(c(-c4ccccc4)nn3-c3ccccc3)c2cc1OC`, 3.03%; in that of `CC[n+]1c(/C=C/N(C)c2ccccc2)sc(-c2ccccc2)c1-c1ccccc1`, 14.3%. Next, `CC[n+]1c(C=CN(C)c2ccccc2)oc(-c2ccccc2)c1-c1ccccc1`: 22.7%.

`CC[n+]1c(C=CN(C)c2ccccc2)sc2ccc(Cl)cc21` gave an IFI of 9.09%. Next, `CC(NCc1ccccc1)c1cc(Cl)ccc1O` (stereo unspecified): 0%. In the case of `Oc1c(C(Nc2ccccn2)c2cccc(Cl)c2Cl)ccc2cccnc12` (stereo unspecified) it was 15.4%; in that of `CC(C)(C)c1ccc(-c2c[n+](-c3ccccc3)c3n2CCCS3)cc1`, 23.1%. In the case of `Clc1ccc(-c2c[n+](-c3ccccc3)c3n2CCS3)cc1` it was 0.725%; in that of `Cc1ccc(-c2c[n+](-c3ccccc3)c3n2CCCS3)cc1`, 7.69%. On to `CC1CNC2C(C)C3C(CC4C5CCC6CC(N)CCC6(C)C5CCC43C)OC2(O)C1` (stereo unspecified), for which the IFI turned out to be 5.26%. In the case of `Oc1ccccc1-c1nc2sc(-c3ccccc3O)nc2s1` it was 11%; in that of `N#C/C(=C\c1ccc(Sc2ccccc2)o1)c1nc2ccccc2[nH]1`, 6.74%. As to `N#C/C(=C\C=C\c1ccc([N+](=O)[O-])o1)c1nc2ccccc2[nH]1`, the IFI is 28.6%. Next, `CCN(CC)c1ccc(/C=C(/C#N)c2nc3ccccc3[nH]2)o1`: 7.69%. Next, `COc1cc(C(=O)NC2CC3CCC(C2)N3C2CC2)cc(OC)c1OC` (stereo unspecified): 0%. In the case of `COc1ccc(-c2c[n+](CC(=O)c3ccc(Cl)cc3)c3n2CCC3)cc1` it was 5%.

In turn, `O=C(C[n+]1cc(-c2ccc(Cl)cc2)n2c1CCC2)c1ccc(C2CCCCC2)cc1` came in with an IFI of 27.5%.

As for `O=C(C[n+]1cc(-c2ccccc2)n2c1CCC2)c1ccc(C2CCCCC2)cc1`, the IFI came out at 12.5%. Regarding `c1cc2cc(CN3CCc4nc(N5CCCCC5)sc4C3)ccc2[nH]1`, the IFI came out at 4.17%. Next, `CN1CCc2c(sc3nc(SCc4ccc(F)cc4)n(-c4ccccc4)c(=O)c23)C1`: 2.5%; `CC1C/C(=C/c2ccncc2)C(=O)/C(=C/c2ccncc2)C1` (stereo unspecified): 33.3%; `COc1cc(/C=C2\CC/C(=C\c3cc(OC)c(OC)c(OC)c3)C2=O)cc(OC)c1OC`: 2.7%. The compound `COc1ccc2c(c1)c(C)cc[n+]2Cc1ccccc1` gave an IFI of 6.3%. With `CC(C)(C)CC(=O)NCc1ccc(OC2CCN(CC(c3ccccc3)c3ccccc3)CC2)cc1`, the IFI was found to be 7.04%. In the case of `O=C1CCC(c2ccc(Cl)c(Cl)c2)c2ccc(O)cc21` (stereo unspecified) it was 0%; in that of `COc1ccc(-c2cc(C3CCN(c4nc(N)c5cc(OC)c(OC)cc5n4)CC3)n[nH]2)cc1OC`, 7.41%; in that of `COc1cc2nc(N3CCN(c4nc(N)c5cc(OC)c(OC)cc5n4)CC3)nc(N)c2cc1OC`, 23.1%.

Turning to `COc1cc2nc(Nc3ccc(F)cc3)nc(N)c2cc1OC`, the IFI turned out to be 0%.
